# High-throughput results deposited in PubChem by National Center for Advancing Translational Sciences (NCATS).
# Hits are enriched below; roughly 19% of the tested compounds scored in any of these assays.
# AMA1 RON2 block: qHTS for Inhibitors of AMA1-RON; Towards Development of Antimalarial Drug Lead: Primary Screen; Plasmodium falciparum AMA1 (3D7) - RON2 peptide interaction; AlphaScreen AMA1-biotinylated RON2 peptide binding; AID 720542, 2013; Potency, µM (highest dose often 58.2 µM), for the others: at the highest dose activity change, negative = inhibition, hits mostly inhibitors; 360,000 tested, 0.2% active;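 note: potency is the fitted concentration of half-maximal effect; 0% = vehicle wells and -100% = peptide control; nearly all actives have a fitted effect of over 45% in size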
#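 AMA1 (3D7) with his tag at 25 nM final met compounds first, then biotinylated RON2 peptide at 25 nM; detection used donor plus acceptor beads, 10 µg/mL apiece, read by AlphaScreen after 30 min at room temperature.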
# Cycloheximide cs: Cycloheximide Counterscreen for Small Molecule Inhibitors of Shiga Toxin; cell reporter, cycloheximide protein synthesis inhibition counterscreen; 300,000 tested, 12% active; max response, %; in the data active = max response mostly above about 13%, no sharp cut-off; inactive = mostly below about 14%; note: read at 38.3 µM for the half of the compounds with a filed dose; 0% is about no effect
# Pf growth 48h: Primary qHTS for delayed death inhibitors of the malarial parasite plastid, 48 hour incubation. Potency, µM (series often up to 28.7 µM), without a hit: top-dose activity change, negative = inhibition, usual class: inhibitors. 310,000 tested, 5.9% active. P. falciparum luciferase growth in erythrocytes, 48 h; note: potency is the fitted concentration of half-maximal effect; % is set by controls: 0 for no effect and ±100 for the full control effect
#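 Luciferase-expressing parasites in RBCs, 2% Hct / 0.1% parasitemia final; RPMI 1640 + 0.5% Albumax; 37 C, 5% CO2, one generation; luminescence read-out, lower signal = inhibition.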
# SARS PLpro yeast-1: qHTS of Yeast-based Assay for SARS-CoV PLP | 330,000 tested, 0.19% active | Potency, µM (doses to about 32.9 µM), inactives show at the highest dose activity, positive = growth rescue, hits mostly activators | S. cerevisiae expressing SARS-CoV PLpro, growth rescue; calls by dose curve; note: potency is the fitted concentration of half-maximal effect; 0% is about no effect; nearly all actives have a fitted effect of over 55% in size
# Pf growth 96h: Primary qHTS for delayed death inhibitors of the malarial parasite plastid, 96 hour incubation | P. falciparum luciferase reporter growth, 96 h | Potency, µM (doses to about 28.7 µM), for the others: top-dose activity change, negative = inhibition, hits mostly inhibitors | 320,000 tested, 6.9% active; note: potency is the fitted concentration of half-maximal effect; % is set by controls: 0 for no effect and ±100 for the full control effect
#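 Erythrocytes infected with luciferase-expressing P. falciparum were dispensed at 2% hematocrit and 0.05% parasitemia (final), then incubated with compounds 96 hours at 37 C in 5% CO2. Luminescence after detection reagent addition reported growth.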
# Shiga inhibitor: A qHTS for Small Molecule Inhibitors of Shiga Toxin; Vero cells, Shiga toxin protein synthesis inhibition reporter; inhibition, % at 38.7 µM; 290,000 tested, 9.2% active; in the data active = inhibition mostly above about 28%, no sharp cut-off; inactive = mostly below about 43%; note: 0% is about no effect
# SARS PLpro yeast-2: qHTS of Yeast-based Assay for SARS-CoV PLP: Hit Validation; calls only; AID 652038, 2013; 1,000 tested, 19% active; yeast expressing SARS-CoV PLpro, growth phenotype rescue; shares compounds with SARS PLpro yeast-1; call rule not given here
# Active calls of the source: *; i = inactive; u = inconclusive; x = no result given; + = active, no number; [ ] = remark or other dose. Unless noted, calls come from the whole dose curve; as a rule, active = well fitted curve in the direction sought with a large enough effect; inconclusive = small, poorly fitted or top-dose-only effect, or another doubt; inactive = no such curve, though single readings can be large; an effect the other way counts as inactive or inconclusive.
SMILES,AMA1 RON2 block,Cycloheximide cs,Pf growth 48h,SARS PLpro yeast-1,Pf growth 96h,Shiga inhibitor,SARS PLpro yeast-2
c1ccc2c(c1)CC1(CCCCC1)n1nnnc1-2,u,-1,-10%,14µM*,-24%,-4,i
COc1ccccc1Nc1nc(N)nc(CSC(=S)N2CCC(C)CC2)n1,5%[2.32 µM],43*,u,16µM*,u,31,i
CC(C)CC(=O)Nc1ccc(C(=O)Cn2nc(C(=O)O)c3ccccc3c2=O)cc1,5%,-5,x,13µM*,7%,-6,i
COc1ccc(C(=O)CSc2nnc(NC(=O)C3CC(=O)N(c4ccccc4)C3)s2)cc1 (stereo not drawn),4%,-2,12%,u,-27%,-14,u
CCOC(=O)c1cc(=O)c2ccc(OCC(=O)Nc3ccc(F)cc3)cc2o1,-3%,1,54%,1%,70%,-4,x
CCOC(=O)CC(NC(=O)c1ccco1)c1ccc(OC)cc1 (stereo not drawn),12%,2,-11%,u,273%,21,i
CCOC(=O)c1ccc(NC(=O)C2CCN(C(=O)c3ccc(OC)c(OC)c3)CC2)cc1,0%,-1,u,u,x,-9,i
CC(=O)/C=N/Nc1ccccc1,-22%,2,-18%,-1%,67%,-3,x
Cc1ccccc1OCCOC(=O)c1cc(S(=O)(=O)N2CCCCC2)ccc1N1CCOCC1,-28%,x,13µM*,10µM*,u,x,u
COc1cccc(NC(=O)[C@H](C)NC(=O)C2CCN(S(=O)(=O)c3ccc(C)cc3)CC2)c1,-16%,10,3%,1%,8%,21,x
O=C(COC(=O)c1ccc2ncsc2c1)Nc1ncc(Cl)cc1Cl,-11%[11.6 µM],37*,107%,22µM*,177%,9,i
O=c1c(N2CCOCC2)nsnc1N1CCOCC1,-3%,-6,15%,u,-27%,-10,i
COc1ccc(N(CN2C(=O)c3ccccc3C2=O)C(=O)COc2ccc(Cl)cc2Cl)cc1,-5%,0,7%,13µM*,15%,-2,i
COc1cccc(-c2csc(NNC(=O)c3cccs3)n2)c1,21%,15,-11%,13%,u,36,x
COc1ccc(C(CNC(=O)c2ccco2)N2CCCC2)cc1 (stereo not drawn),17%,x,69%,6%,97%,x,x
Cc1[nH]n(-c2ccccc2)c(=O)c1C=NCc1ccncc1,38%,11,21%,0%,-3%,10,x
CCCc1ccc(OCCNC(C)=O)cc1,-3%,19,10%,4%,u,50,x
CC(=O)Nc1ccc(NC(=O)C2CC(=O)N(c3cccc(C)c3C)C2)cc1 (stereo not drawn),2%,7,1%,2%,0%,23,x
COc1ccc(Cl)cc1-n1c(=S)sc2c(=O)[nH]c(SCC(=O)C(C)(C)C)nc21,0%,-2,-23%,0%,47%,17,x
COCCN(C(=O)COC(=O)c1cc2ccccc2cc1OC)c1c(N)n(Cc2ccccc2)c(=O)[nH]c1=O,11%,x,u,2%,u,x,x
Cc1ccc(C(=O)N2CCN(c3nc4ccccc4n3C)CC2)cc1,1%,4,u,0%,9%,13,x
O=C(CCn1cnc(-c2ccccc2)c1-c1ccccc1)N/N=C/c1ccccc1O,33%,-2,0%,10µM*,0%,-13,i
CCOC(=O)C1=C(C)N=C2SC(C)C(=O)N2C1c1ccccc1 (stereo not drawn),2%,-2,u,1%,2%,-11,x
C[C@H](CO)N1C[C@H](C)[C@@H](CN(C)Cc2ccc(-c3ccccc3)cc2)Oc2c(NC(=O)Nc3ccc4c(c3)OCO4)cccc2C1=O,-22%,x,x,11µM*,x,x,i
CCCCNC(=O)C1CCN(S(=O)(=O)c2c(C)noc2/C=C\c2ccc(OC)cc2)CC1,24%,-4,x,u,10µM*,-8,+
SMILES,AMA1 RON2 block,Cycloheximide cs,Pf growth 48h,SARS PLpro yeast-1,Pf growth 96h,Shiga inhibitor,SARS PLpro yeast-2
Cc1ccc(C)c(Nc2cc(C(=O)NCc3cccnc3)c3ccccc3n2)c1,10%,-2,u,-1%,u,-13,x
CC(C)C[C@H]1CN=C(N(C)C)N1CCCCc1ccccc1,-1%,x,5.2µM*,6.3µM*,u,x,i
C=CCn1c(SCc2cc(=O)n3cc(C)ccc3n2)nnc1-c1cccc(C)c1,10%,-2,-29%,11µM*,u,-10,i
Cc1ccc(-c2nc(NCCCO)c3ccccc3n2)cc1,15%,10,-3%,0%,33%,21,x
CC(=O)OC[C@@H]1CN(Cc2ccccc2)C[C@H](n2cnc3c(NCC(C)C)ncnc32)O1,-2%,x,x,x,x,x,x
O=C(Nc1cccc(C(=O)N2CCOCC2)c1)C1CCCC1,-3%,x,x,x,x,x,x
NC(=S)N/N=C/c1ccccc1OCc1cccc(Cl)c1,0%,-2,13µM*,16µM*,9.3µM*,16,u
COc1ccc(CNC(=O)c2ccc(S(=O)(=O)N3CCCC3)cc2)cc1OC,-4%,-4,x,u,u,-18,i
Cc1cc(F)ccc1S(=O)(=O)N1CCCOC1CNC(=O)C(=O)NC1CCCCC1 (stereo not drawn),23%,1,1%,1%,2%,-1,x
CC(C)n1cnnc1SCC(=O)NC(=O)c1ccccc1,1%,x,7%,u,12%,x,i
Cc1ccccc1S(=O)(=O)Cc1ccc(C(=O)NCCCN2CCN(C)CC2)o1,3%,5,u,u,110%,-9,i
O=C(Nc1ccc(Oc2ccccc2)cc1)C1CCN(c2ncccn2)CC1,-5%,-3,8%,10%,14%,4,x
COc1ccc(S(=O)(=O)N2CCCCC2)cc1C(C)C,-8%,-3,u,u,u,-12,i
CCOc1ccc(OCC(=O)OCC(=O)N2CCN(S(=O)(=O)c3ccc(C)cc3C)CC2)cc1,11%,x,x,x,x,x,x
Cc1ccc(-c2noc(COc3ccc4c(c3)OCO4)n2)cc1,-4%,-1,6%,13µM*,25%,8,i
CCc1ccccc1NC(=O)CN1CCN(C(=O)c2ccc(OCc3cn4ccccc4n3)cc2)CC1,-2%,x,u,u,u,x,i
C[C@@H]1CN([C@H](C)CO)C(=O)c2cc(NS(=O)(=O)c3cn(C)cn3)ccc2O[C@H]1CN(C)C(=O)Nc1ccccc1,8%,x,x,u,x,x,i
